B1: ENSMUSG00000043670.63|Diras1 (ssRNA)
RNA: GGGAGUUCUACAGUCCGACGAUCGCUUCGAUAUCCGCAUGCUAAGACCUCUCCCUCUAUAUCUCUUUGCUCCCCCACCCCCAUUCUAUCUGCACCCCACAACCACACACUGGAGGUUUGAUCCCUGUGGAUCUGAAAACAGGGACCUGGCUAAGGAACUGCUCAUCCCAGUCAGGCCCAGAGAGGUUACCUUGCCUCUCCAUCUCUGUCCCUGUGUGCCCAGCCAUGCCCACUGUCCCUGUCCCUCACAUUCUAUCACUGUGACCUCUGGGGAGUGCCCAUUGACCUCAUCUUCCUUCACUAACUCUUGCGGUCGCACUAGUGUGGAAUUCUCGGGUGUCAAGG
B2: ENSMUSG00000058297.300|Spock2 (ssRNA)
RNA: GGGAGUUCUACAGUCCGACGAUCGCUUCGAUAUCCGCAUGCUAAGGGCCACCCUGAUGCCCAGGAAGAGUGAGGGCAGCCCCCUGUGUGGUGGAAGAGGCUGGGCAGCUAGCUACUGGGGACCUUGUGCUGAGGCUUCCAGGACAAAGCCCCAGUCUGGCUCUCCCCCAGCCUCUCAGGGGCACUGGCUGGUCACAUCCACUGAGUAUUGAUCGGUUGGACUUUAGGGAAGAGCCUCCUCCUUCCCAUUCCUUUCUGCCACCCUGGAAUGGCCACCUUAAUCGUCAUCUCCUCGGGGGGAAUACUCUUGCGGUCGCACUAGUGUGGAAUUCUCGGGUGUCAAGG
B3: ENSMUSG00000031028.551|Tub (ssRNA)
RNA: GGGAGUUCUACAGUCCGACGAUCGCUUCGAUAUCCGCAUGCUACCUGGUUUCCCUUCUCAGCAGUCCUGGCCUCCCCUUCUCUGUAUUCCUUGCCCCAGCUACGAUAUCCUCAUGGGAUUUCAGGAUGCCAGGUGCCAUCAAAGCAUGCUUUUUUGUGGUGCCUAGCACUGUGACUGGGGCCCAACUGCCCUGCAGAGUUGGGACCUUGCACUGCCCUAGACCCUGGCUUUAGAUCUGCUUCAGUCUCCAGAACAGGCUAUGGGAUAGAUUUUUCUUUCAGUUUAUGGCCACCUGCCCAAAUUCUCUUGCGGUCGCACUAGUGUGGAAUUCUCGGGUGUCAAGG
B4: ENSMUSG00000028439.8|Fam219a|14:18;220:226 (ssRNA)
RNA: GGGAGUUCUACAGUCCGACGAUCGCUUCGAUAUCCGCAUGCUAAACCCCACCUGCAACACAUGUCAGGCCACUUCCUCCACCGCCUGCCACAUUCAGUAGUGGGCGGGGUCGCCGCGGUGCACGGGGCGCUGACCUGGGCCCGGUGGGAUGCAGCAGGAGAGACCCCUACCCUGCUGGUCCACUGGUCCCCAGCCCCGCGCCUCUUAGAGCCGCCAACCUCGUAACAGUCAUUGCUUCCUCCUAUGGUAGGACGUGUACCUCACACACAUCAAGGAGCCGGAGAAACCAAAACCGGGUCUGUCCUCUUGCGGUCGCACUAGUGUGGAAUUCUCGGGUGUCAAGG

The full ranking holds about 9,900 sequences; the median of “r (bound/input frequency ratio)” is about 0.7, and the highest 2% start at about 6.5. For the sample, the highest values were picked, then their nearest neighbours and some sequences at random.

Chain of TDP-43 (Q13148 whole entry): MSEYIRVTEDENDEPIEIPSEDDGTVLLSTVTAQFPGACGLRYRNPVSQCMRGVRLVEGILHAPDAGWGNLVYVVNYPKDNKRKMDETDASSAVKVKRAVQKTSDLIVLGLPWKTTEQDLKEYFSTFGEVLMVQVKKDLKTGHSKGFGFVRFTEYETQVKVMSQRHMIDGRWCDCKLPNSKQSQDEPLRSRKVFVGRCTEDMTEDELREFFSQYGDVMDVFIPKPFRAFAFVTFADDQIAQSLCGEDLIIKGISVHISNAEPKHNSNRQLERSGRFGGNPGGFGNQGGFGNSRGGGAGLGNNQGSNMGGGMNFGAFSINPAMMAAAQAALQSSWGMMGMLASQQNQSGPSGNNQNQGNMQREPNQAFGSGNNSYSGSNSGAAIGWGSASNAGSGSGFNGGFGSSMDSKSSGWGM

This assay concerns the target TDP-43 (Homo sapiens, UniProt Q13148 1-414). As to the kind of experiment: RNA Bind-n-Seq with designed 260-mer pool; 25 mM Tris-HCl, 150 mM KCl, 3 mM MgCl2, BSA (printed 500 mg/mL), 20 units/mL SUPERase IN; pH not stated; 500 nM RNA pool, 1 h, 4 C; TDP-43 5, 50, 500 nM; high values mean tight binding. The settings on record: protein: recombinant; tags: SBP (GST cleaved off with PreScission; pGEX-GST-SBP). In outline:
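Binding (R) is the ratio of each oligo's mapped-read-normalized abundance in the bound fraction to its abundance in the input. To obtain it, SBP-tagged recombinant TDP-43 (5, 50 or 500 nM) on streptavidin beads was incubated with 500 nM of an in vitro-transcribed 260-nt 3′ UTR oligo pool for 1 h at 4 °C in 25 mM Tris-HCl, 150 mM KCl, 3 mM MgCl2, BSA and SUPERase IN. The RNA retained after washing was released with biotin, then reverse transcribed, amplified by PCR and sequenced.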
As to B1, the binding signal is 2.02 R (bound/input frequency ratio). As for B2, the figure is 0.798 R (bound/input frequency ratio); as for B3, 0.798 R (bound/input frequency ratio). Under B4 stands 0.367 R (bound/input frequency ratio).

The values above are taken from paper PMC12864922, “TDP-43 directly inhibits mRNA accumulation in neurites through modulation of mRNA stability”.
